# Marburg entry inh – inhibitors of Marburg virus binding or cell entry; Marburg virus pseudotyped entry inhibition, cell reporter; Potency, µM (doses to about 37.8 µM), for the others: at the highest dose activity change, negative = inhibition, actives largely listed as inhibitors; 1.8% of 300,000 active; calls by dose curve; tested in HEK293 cells; further: potency means the concentration at half of the fitted maximal effect
# FMDV inh – blocks foot and mouth disease virus; FMDV antiviral cell-based qHTS; Potency, µM (top dose mostly 57.9 µM), for the others: at the top dose activity change, negative = inhibition, actives largely listed as inhibitors; 1.2% of 410,000 active; AID 1159524; calls by dose curve; tested in HEK293T cells; further: read-out not given here; potency means the concentration at half of the fitted maximal effect; nearly all actives have a fitted effect of over 45% in size
# Lassa entry inh – blocks Lassa virus binding to or entry into cells | Potency, µM (doses to about 37.9 µM), for inactives: at the top dose activity change, negative = inhibition, usual class: inhibitors | 1.2% of 300,000 active | Lassa virus pseudotype entry inhibition, cell reporter; calls by dose curve; tested in HEK293 cells; further: potency means the concentration at half of the fitted maximal effect; nearly all actives have a fitted effect of over 50% in size
# HCMV inh – inhibitors of human cytomegalovirus | HFF cells, HCMV-luciferase reporter, 72 h; hits give low values | activity change, negative = inhibition, % at 57.5 µM | 4.5% of 410,000 active; in the data active means activity change below about -60%; inconclusive means no clear call, values can overlap the other calls; inactive means above about -39%
#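 Luciferase read-out from HCMV-luciferase-infected HFFs (MOI 1 PFU/cell) 72 h post infection at 37C; compounds added after 16 h cell attachment; activity normalized between buffer-only basal and Salinomycin (10uM) inhibitor controls.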
# Starred values were filed as active, the others as inactive; ? = inconclusive; nt = no result given; + = active, no number; [ ] = another dose, or the depositor's remark. Rows were chosen to be rich in hits. Some 6.2% of all compounds tested hit in one or more screens of this group. On the % scale 0 is the no-effect control and ±100 the full control effect.
SMILES,Marburg entry inh,FMDV inh,Lassa entry inh,HCMV inh
COc1ccc(CCNC(=O)c2cccc(S(=O)(=O)N3CCCC3)c2)cc1OC,nt,-23%,nt,-11
CCOc1ccc2[nH]c3c(N4CCc5ccccc5C4)ncnc3c2c1,10µM*,-51%,?,9
COc1ccc(-n2c(CN3CCN(C)CC3)nc3ccc([N+](=O)[O-])cc3c2=O)c(OC)c1,nt,-13%,nt,10
CC1CCN(c2nnc(-c3cccs3)c3ccccc23)CC1,0%,0%,nt,-66*
COc1ccc(Br)cc1/C=N/NC(=O)c1ccc(COc2ccc3c(c2)CCC3)o1,?,24%,23%,73
COc1cccc(NC(=S)Nc2cc(C)cc(C)n2)c1,?,53%,8%,-67*
Cc1c(/C=N/NC(=O)c2ccc(O)cc2)c2ccccn2c1C(=O)c1ccc(F)cc1,?,?,11µM*,56
Cn1c(=O)c2c(nc(Oc3ccccc3Cl)n2C)n(C)c1=O,16%[46.1 µM],?,19%[46.1 µM],-79*
Cc1ccc(OC(F)F)c(NC(=O)Nc2cccc(C(F)(F)F)c2)c1,?,?,?,-99*
CC(=O)N1CC(C)Sc2ccc(S(=O)(=O)NC(C)c3ccccc3)cc21 (stereo not drawn),nt,-10%,nt,-72*
CCCc1c(-c2ccccc2Br)ncn1Cc1ccccc1OC,nt,?,nt,-73*
CC(=O)N1CCc2c(sc(NC(=O)CSc3ccccc3)c2-c2nc3ccccc3s2)C1,nt,-10%,-18%[46.1 µM],-97*
NC(=O)[C@H]1CC2(CC(c3cccc(NC(=O)CC(c4ccccc4)c4ccccc4)c3)=NO2)CN1C(=O)CC(c1ccccc1)c1ccccc1 (stereo partly drawn),nt,-14%,nt,-33
NC(=O)C1CC2(C1)CC(C(N)=O)C2 (stereo not drawn),18%,9%,14%,8
Cc1c(C(O)CN2CCN(Cc3ccc4c(c3)OCO4)CC2)c2ccccc2n1C (stereo not drawn),?,-14%,?,-28
Cc1ccc(Nc2nc(N)nc(CN3CCc4ccccc4C3)n2)cc1,?,-17%,23µM*,19
Cc1ccc(NC(=O)CSCn2nnc3c(=O)[nH]c(Cc4ccc(F)cc4)nc32)c(C)c1,10%[46.1 µM],-29%,13%[46.1 µM],-3
Cc1ccc(C(=O)c2ccccc2C(=O)OCC(=O)Nc2cccc([N+](=O)[O-])c2)cc1,?,-5%,-25%,-35
CC(=O)Nc1cccc(NC(=O)c2cc(-c3cccnc3)nc3ccc(Cl)cc23)c1,?,?,?,2
CC(=O)Nc1ccc(-c2cc(C(=O)O)c3c(-c4ccccc4)[nH]nc3n2)cc1,4%[46.1 µM],2%,-9%[46.1 µM],5
CCOC(=O)C1(CCOc2ccccc2)CCN(Cc2cccc(F)c2)CC1,nt,?,nt,-91*
CS(=O)(=O)c1nc2ccccc2n1Cc1ccccc1,-7%,4%,-10%,-67*
CCc1ccc(CNC(=O)c2c(C)oc3ncnc(N4CCOCC4)c23)cc1,nt,?,23%[46.1 µM],-61*
CN(C)S(=O)(=O)c1cccc(NC(=O)c2cccc(S(=O)(=O)N3CCCCCC3)c2)c1,?,?,?,-61*
CCOC(=O)CNC(=O)CSc1ncnc2c1nnn2-c1ccc(F)cc1,0%,-17%,9%,-68*
SMILES,Marburg entry inh,FMDV inh,Lassa entry inh,HCMV inh
O=c1ccc2[n+]([O-])c3ccc(O)cc3oc-2c1,nt,-21%,nt,-61*
O=C(CN(Cc1ccccc1)C1=NCCS1)c1ccc(Cl)cc1,?,-16%,13%,-16
COc1ccc(OCC(=O)NNc2c3ccccc3nc3ccccc23)cc1,?,22µM*,?,-75*
CN1CCN(CCCNC(=O)c2ccc(/C=C3/Sc4ccccc4N(Cc4cccc(Cl)c4)C3=O)cc2)CC1,nt,-15%,nt,?
Cc1cccn2c(=O)c3cc(C(=O)NCC4CCCO4)c(=N)n(CC4CCCO4)c3nc12 (stereo not drawn),?,-15%,14%,-70*
Cc1nc(NC(=O)C2CC2)sc1C(=O)Nc1ccccc1Cl,nt,84%,nt,-104*
CC(C)C[C@H](NC(=O)C1OC1C(=O)O)C(=O)NCCCCN=C(N)N (stereo partly drawn),4.1µM*,nt,?,nt
CCOC(=O)c1c(C)[nH]c(C(=O)OCC(=O)N(C)C2CCS(=O)(=O)C2)c1C (stereo not drawn),5%,-2%,3%,20
COc1ccc(CCNC(=O)C2CC(=O)N(c3ccc(C(C)(C)C)cc3)C2)cc1OC (stereo not drawn),nt,-7%,nt,-94*
O=C(NC(=S)Nc1ccc(N2CCOCC2)cc1)c1ccc2c(c1)OCCO2,-18%,-29%,?,-85*
O=C1Cc2cc(CCN3CCN(c4nsc5ccccc45)CC3)c(Cl)cc2N1,?,nt,5.8µM*,nt
COc1ccc(NC(=S)Nc2ccccc2)c(OC)c1,nt,5%,nt,-9
O=C(Nc1nnc(C2CCCO2)s1)c1cccs1 (stereo not drawn),19%,66%,26%,102
CCOc1ccc(-c2nnc3sc(COc4ccc(C)cc4)nn23)cc1,7%[46.1 µM],0%,8.2µM*,3
Cn1nc(-c2ccc(Cl)cc2)c2cc(C(=O)N3CCN(c4ccccc4)CC3)sc21,7%,-30%,nt,17
O=C1CC(c2ccccc2)Sc2nc3ccccc3n21 (stereo not drawn),?,-3%,-26%,-4
CN(C)CCCN(C(=O)c1ccc(S(=O)(=O)N2CCCC2)cc1)c1nc2ccc(Br)cc2s1,10µM*,-25%,?,-23
CC(C)NC(=O)C1CC=CCC1C(=O)O (stereo not drawn),?,3%,17%,-26
COc1ccc(NS(=O)(=O)c2ccc(-c3cnc(C4CC4)o3)cc2)cc1OC,nt,-20%,nt,-74*
Cc1cccc(NC(=O)N2CCN(C(=O)c3nsc4ccccc34)CC2)c1C,nt,-20%,1%[46.1 µM],+
COc1ccc(CCN2CCC(Nc3nc4ccccc4n3Cc3ccc(F)cc3)CC2)cc1,4.1µM*,0%,?,nt
CCCOc1ccc(C(=O)NC(=S)NCc2cccnc2)cc1,0%,-20%,-17%,-65*
COCC(=O)n1nc(-c2ccc(Cl)cc2)nc1NCc1ccc(F)cc1,?,29%,0%,40
O=C1OCC2=C1C(c1ccc3c(c1)OCO3)c1cc3c(cc1O2)OCO3 (stereo not drawn),-22%,0%,?,-23
CC1C=CCCC12C(=O)NC(=O)NC2=O (stereo not drawn),14%,-6%,15%,6
SMILES,Marburg entry inh,FMDV inh,Lassa entry inh,HCMV inh
O=[N+]([O-])c1ccccc1OCCOCCOc1cccc2cccnc12,?,-26%,-21%,-13
CCCCC(=O)NC(c1ccc([N+](=O)[O-])cc1)c1c(O)ccc2ccccc12 (stereo not drawn),?,20µM*,?,-99*
O=C(CN1CCN(c2ccccc2O)CC1)Nc1ccccc1C(=O)NCCc1ccccc1,nt,-14%,nt,51
NC(=S)NN=C1c2ccccc2-c2c(F)c(F)c(F)c(F)c21,?,?,?,-27
Cc1cc(C)cc(NC(=S)N2CCN(CCO)CC2)c1,2%,-8%,-19%,-14
CCc1ccc(C(=O)CSc2ncn[nH]2)cc1,0%,36%,15%,-4
COc1ccc2c(c1)cc1n2CCN2CCCN=C12,-7%,-19%,?,-29
CCOc1ccccc1/C=N/Nc1ccnc(=O)[nH]1,?,22%,?,-99*
Cc1ccc2cc3cc(C(=O)NCc4ccco4)oc3nc2c1,?,36%,?,25
O=C(Nc1ccc(N2CCCCC2)c(Cl)c1)c1ccc2c(c1)OCCO2,-25%[46.1 µM],4%,-24%,-77*
